Screening data from PubChem BioAssay.
Pf growth 96h: P. falciparum growth inhibition at 96 hours; P. falciparum luciferase reporter growth, 96 h; Potency, µM (top dose mostly 28.7 µM), for inactives: at the highest dose activity change, negative = inhibition, hits mostly inhibitors; actives 6.9% (n = 320,000); further: on the % scale 0 is the no-effect control and ±100 the full control effect
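Readout is luminescence from an integrated firefly luciferase in P. falciparum. Red cells, 2% hematocrit and 0.05% parasitemia final, were cultured with compound through two parasite generations (96 hours) at 37 C, 5% CO2.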
AMA1-RON2 inh: inhibitors of Plasmodium falciparum AMA1-RON2 interaction | actives 0.2% (n = 360,000) | AID 720542 | Potency, µM (series often up to 58.2 µM), without a hit: at the highest dose activity change, negative = inhibition, actives largely listed as inhibitors | AlphaScreen AMA1-biotinylated RON2 peptide binding;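 further: 0% = vehicle wells and -100% = peptide control; nearly all actives have a fitted effect of over 45% in size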
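AMA1 (3D7) with his tag at 25 nM final met compounds first, then biotinylated RON2 peptide at 25 nM; detection used donor plus acceptor beads, 10 µg/mL apiece, read by AlphaScreen after 30 min at room temperature.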
Pf growth 48h: inhibits P. falciparum growth in the first generation, 48 h. P. falciparum luciferase growth in erythrocytes, 48 h. Potency, µM (doses to about 28.7 µM), inactives show at the highest dose activity change, negative = inhibition, actives largely listed as inhibitors. actives 5.9% (n = 310,000). AID 504832; further: on the % scale 0 is the no-effect control and ±100 the full control effect
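Luciferase-expressing P. falciparum in infected erythrocytes (2% hematocrit, 0.1% parasitemia final) in RPMI 1640/0.5% Albumax were exposed to compound for 48 hours at 37 C, 5% CO2; growth read as luminescence.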
NS1 inh: inhibitors of influenza NS1 protein function | Potency, µM (highest dose often 46.1 µM), for the others: at the highest dose activity, positive = more growth | actives 0.4% (n = 270,000); calls by dose curve; further: actives are rising curves; nearly all actives have a fitted effect of over 50% in size
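Read-out: OD600 growth recovery of NS1-expressing budding yeast. Cells grown overnight at 30C in -URA glucose medium, washed, resuspended and diluted 1:100 in 2% galactose assay medium, pH 6.0. Same strain lacking NS1 served as positive control.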
Sm TGR block: inhibitors of Schistosoma mansoni thioredoxin glutathione reductase; Q962Y6; purified TGR, DTNB reduction, TNB absorbance 405 nm; Potency, µM (highest dose often 114 µM), for the others: top-dose activity change, negative = inhibition, hits mostly inhibitors; actives 3% (n = 360,000); AID 485364; further: on the % scale 0 is the no-effect control and ±100 the full control effect; nearly all actives have a fitted effect of over 60% in size
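Kinetic colorimetric format: TGR-catalysed, NADPH-driven DTNB reduction monitored via TNB absorbance. Enzyme dispensed at 20 nM; compound exposure 15 min at room temperature before reaction start.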
Numbers without * were called inactive; i = inactive; u = inconclusive; x = no result given; [ ] = remark or other dose. Sampled rows, rich in hits. Any-hit rate of the full collection: about 11%. Unless noted, the call rests on the fitted dose curve; in most records, active means well fitted curve in the direction sought with a large enough effect; inconclusive means small, poorly fitted or top-dose-only effect, or another doubt; inactive means no such curve, though single readings can be large; an effect the other way counts as inactive or inconclusive. Potency means the concentration at half of the fitted maximal effect.

SMILES	Pf growth 96h	AMA1-RON2 inh	Pf growth 48h	NS1 inh	Sm TGR block
COc1ccc(Cl)cc1NC(=O)CSc1nc(NS(=O)(=O)c2ccc(C)cc2)cc(=O)[nH]1	17%	-7%	0%	11%	3%
O=C(CO/N=C/c1ccccc1)N1c2ccccc2Oc2ccccc21	u	0%	12µM*	22%	0%
COC(=O)C1=C(c2ccc(F)cc2OCc2ccccc2)C[C@@H]2CC[C@H]1N2C(=O)NCCOc1ccccc1	u	-6%	5.9µM*	x	2%
c1ccc(-c2ccc(Oc3cc(N4CCOCC4)nc(-c4ccccc4)n3)cc2)cc1	-63%	-6%	u	-1%	-1%
CCOC(=O)C1(C)NC(c2ccccc2F)C2C(=O)N(c3cccc(C(C)=O)c3)C(=O)C21 (centres undefined)	-1%[5.75 µM]	2%	-1%	-3%	3%
CCOc1ccc(NC(=O)Cc2ccc(NC(=O)N3CCCCc4ccccc43)cc2)cc1	x	x	x	x	-6%
CCOC(=O)CNC(=O)N1CCCC(CNS(=O)(=O)c2cccs2)C1 (centres undefined)	10µM*	-3%	9%	5%	3%
CC12CC3CC(C)(C1)CC(NCc1ccncc1)(C3)C2	u	-2%	-4%	x	-3%
CCCN(CC(=O)Nc1ccccc1OC)C(=O)c1ccc2ncsc2c1	-28%	-3%	u	x	-16%
Nc1ccc(Br)c[n+]1Cc1cccc2cccnc12	10µM*	0%	u	-11%	6%
CC(=O)Nc1cccc2c1C(=O)N(c1ccc(OC(C)=O)cc1)C2=O	2.6µM*	-1%	4%	-2%	x
COc1cccc(C(C[N+](=O)[O-])c2c(C)[nH]n(-c3ccccc3)c2=O)c1 (centres undefined)	1%	4%	8%	-110%	35µM*
O=c1[nH]cc(N2CCCCCC2)c(=O)[nH]1	2%	-11%	-23%	0%	-33%
COc1ccccc1CN(C)CC(=O)Nc1ccccc1-c1ccccc1	u	4%	u	x	23%
O=C(NCC(c1ccco1)N1CCc2ccccc2C1)C(=O)Nc1ccccc1 (centres undefined)	u	-8%	u	x	-19%
Oc1ccc(C2C=C(c3ccc(F)cc3)Nc3ncnn32)cc1 (centres undefined)	u	11%	12%	4%	45µM*
COc1ccccc1N(CC(O)COc1ccccc1C)S(=O)(=O)c1ccccc1 (centres undefined)	10µM*	20%	u	-18%	-1%
CCOc1ccc(/C=C2/SC(=O)NC2=S)cc1	u	0%	4%	-33%	45µM*
COc1cc(NC(C)CCCN)c2ncccc2c1Oc1ccccc1 (centres undefined)	2.1µM*	3%	u	9%	-19%
O=C(O)c1ccc2c(c1)C(=O)N(c1ccccc1-c1ccccc1)C2=O	-12%	u	12%	1%	4%
COc1cc(C(=O)N2CCNC(=O)C2CC(=O)Nc2ccc(C)c(C)c2)cc(OC)c1OC (centres undefined)	x	x	x	x	0%
COc1ccc(-c2cc(C)no2)cc1S(=O)(=O)NCc1ccc(OC(C)C)cc1	10µM*	-5%	22%	-12%	8%
O=C(NCCN1CCOCC1)c1cc(-c2ccccc2)on1	x	-7%	59%	-10%	4%
COC(=O)CC1C(=O)NCCN1C(=O)CSc1nc2ccc([N+](=O)[O-])cc2s1 (centres undefined)	u	7%	10µM*	x	0%
CCC(CC)NC(=O)Nc1cccc(C)c1C	i	-9%	40%	10%	18%
SMILES	Pf growth 96h	AMA1-RON2 inh	Pf growth 48h	NS1 inh	Sm TGR block
CC(=O)Nc1ccc(C2=NOC(C)(C)C(=O)N2Cc2cccc(C#N)c2)cc1	x	-4%	x	x	x
COC(=O)Cc1ccc(NC(=S)N2CCCCC2C)cc1 (centres undefined)	u	18%	23%	1%	-1%
COc1ccc(Cl)cc1S(=O)(=O)N1CCCC(C(=O)NCc2ccccc2)C1 (centres undefined)	-12%	-6%	-16%	1%	0%
CCCCN(C(=O)Cn1ncc(Cl)c(Cl)c1=O)c1c(N)n(CC(C)C)c(=O)[nH]c1=O	-22%	12%	0%	3%	4.5µM*
CCOc1ccc(C2C=C(c3ccc(F)cc3)Nc3ncnn32)cc1 (centres undefined)	x	8%	12µM*	-60%	28µM*
CCOC(=O)c1ccc(N2Cc3ccccc3C2)cc1O	2%	4%	4.1µM*	0%	-19%
COc1ccc(C2=NC(C)(C)Cc3cc(OC)c(OC)cc32)cc1OC	u	1%	-1%	-8%	0%
O=C(CSc1nc2ccccc2c(=O)n1-c1ccccc1Cl)NCC1CCCO1 (centres undefined)	u	2%	u	x	-9%
C=CCN(C(=O)CSC1=NC(=O)CN1C(C)=O)c1nc(C)c(-c2ccccc2)s1	199%	u	0%	4%	4.5µM*
Cc1ccccc1CC(=O)NCc1cccnc1	7%	7%	-8%	25%	-28%
COc1cc(OC)c(NC(=O)N2CCc3cc(OC)c(OC)cc3C2CC(=O)O)cc1Cl (centres undefined)	x	x	x	x	-5%
Cc1nn(CC(=O)N2CCCC2)c(=O)c2nn(-c3ccccc3)c(C)c12	u	16%	9%	-2%	-4%
S=C(NCc1ccco1)N1CCN(Cc2ccc(Cl)cc2Cl)CC1	10µM*	-14%	u	-52%	3%
Cc1cc2c(cc1S(=O)(=O)Nc1ccc(C(C)C)cc1)OCCN2C	12µM*	x	u	x	5%
COc1ccccc1-c1sc2cc3c(cc2c1C#Cc1cncn1C)OCO3	x	-18%	x	x	x
O=C(c1ccc(NC2=NC3CS(=O)(=O)CC3S2)cc1)N1CCN(C(=O)c2ccco2)CC1 (centres undefined)	12%	2%	5%	23%	0%
O=c1[nH]c2ccc(NC(=S)Nc3ccc(Cl)cc3Cl)cc2[nH]1	x	6%	-1%	-2%	11µM*
COc1cn(CC(=O)Nc2cc(C)cc(C)c2)c(CN2CCCCC2)cc1=O	x	x	x	x	0%
COc1cc(C2CC(=O)N(CC(=O)NCc3ccco3)c3ccccc3S2)cc(OC)c1OC (centres undefined)	85%	0%	10µM*	2%	-35%
CCCCn1nnnc1C1(C)CCC(=O)N1CC1CCCCC1 (centres undefined)	x	9%	x	x	x
COC(=O)C1=C(c2ccccc2OCc2ccccc2)C[C@@H]2CC[C@H]1N2C(=O)NCCCOC(C)C	5.2µM*	-1%	u	x	-2%
CCOc1cccc(OCCn2cnc3ccccc3c2=O)c1	10µM*	-10%	68%	-1%	-3%
O=C(NCCCN1CCN(c2ccccc2F)CC1)C1CC(=O)N(C2CCCC2)C1 (centres undefined)	12µM*	-4%	x	5%	2%
